From PubChem BioAssay
Active and inactive are the calls of the source.

Columns and labels:
[1] = tested on: Plasmodium falciparum Sir2 (PF13_0152, Sir2A); assay: pfSir2 binders on small-molecule microarrays, primary screen, biochemical, small-molecule microarray, 635 nm fluorescence (AID 1098); conditions: small-molecule microarray binding, fluorescence 635 nm; higher = more signal;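 also: score merges spot fluorescence intensity with its signal-to-noise ratio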
[2] = small-molecule microarray binders of probe aDKK1, primary screen, biochemical, biotinylated probe, 635/667 nm fluorescence (AID 1099); conditions: higher = more signal;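 also: score merges 667nm spot fluorescence with signal to noise across triplicate slides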
[3] = small-molecule microarray binders of probe aCHRDL2, primary screen, biochemical, biotinylated probe, 635/667 nm fluorescence (AID 1100); conditions: higher = more signal
[4] = splicing luciferase reporter signal modulators, primary screen, spliceosome inhibition project, cell-based, HEK293, splice +/- reporter (AID 1101); conditions: luminescence, 24 h, higher = more signal, called active from +8 up or from −8 down;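 also: HEK293 cells carrying a splicing-competent luciferase reporter gene; test concentration not given here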
[5] = target: Fibroblast growth factor 10 (Homo sapiens) (UniProt O15520); assay: FGF10 binders on small-molecule microarrays, primary screen, biochemical, small-molecule microarray, 635 nm fluorescence (AID 1102); conditions: FGF10 binding, fluorescence 635 nm, higher = more signal
Fibroblast growth factor 10 (Homo sapiens), sequence (O15520 whole entry, looked up): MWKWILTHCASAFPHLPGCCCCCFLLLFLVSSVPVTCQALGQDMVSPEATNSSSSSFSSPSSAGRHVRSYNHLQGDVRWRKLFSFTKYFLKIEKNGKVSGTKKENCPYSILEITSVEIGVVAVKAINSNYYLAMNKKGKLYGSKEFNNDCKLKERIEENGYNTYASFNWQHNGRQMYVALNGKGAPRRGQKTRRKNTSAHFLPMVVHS

[6] = tested on: glycogen synthase kinase-3 (GSK3A per assay name; protocol says GSK3B); assay: GSK3 binders on small-molecule microarrays, primary screen, biochemical, small-molecule microarray, 635 nm fluorescence, GSK3A (AID 1103); conditions: small-molecule microarray binding, fluorescence 635 nm; higher = more signal; also: the record names both GSK3A and GSK3B
[7] = target: Epidermal growth factor receptor (Homo sapiens) (UniProt P00533); assay: EGFR binders on small-molecule microarrays, primary screen, biochemical, small-molecule microarray, 635 nm fluorescence (AID 1104); conditions: EGFR binding, higher = more signal;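 also: score merges 667 nm emission intensity with spot signal to noise over triplicate slides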
Epidermal growth factor receptor (Homo sapiens), sequence (P00533 whole entry, looked up): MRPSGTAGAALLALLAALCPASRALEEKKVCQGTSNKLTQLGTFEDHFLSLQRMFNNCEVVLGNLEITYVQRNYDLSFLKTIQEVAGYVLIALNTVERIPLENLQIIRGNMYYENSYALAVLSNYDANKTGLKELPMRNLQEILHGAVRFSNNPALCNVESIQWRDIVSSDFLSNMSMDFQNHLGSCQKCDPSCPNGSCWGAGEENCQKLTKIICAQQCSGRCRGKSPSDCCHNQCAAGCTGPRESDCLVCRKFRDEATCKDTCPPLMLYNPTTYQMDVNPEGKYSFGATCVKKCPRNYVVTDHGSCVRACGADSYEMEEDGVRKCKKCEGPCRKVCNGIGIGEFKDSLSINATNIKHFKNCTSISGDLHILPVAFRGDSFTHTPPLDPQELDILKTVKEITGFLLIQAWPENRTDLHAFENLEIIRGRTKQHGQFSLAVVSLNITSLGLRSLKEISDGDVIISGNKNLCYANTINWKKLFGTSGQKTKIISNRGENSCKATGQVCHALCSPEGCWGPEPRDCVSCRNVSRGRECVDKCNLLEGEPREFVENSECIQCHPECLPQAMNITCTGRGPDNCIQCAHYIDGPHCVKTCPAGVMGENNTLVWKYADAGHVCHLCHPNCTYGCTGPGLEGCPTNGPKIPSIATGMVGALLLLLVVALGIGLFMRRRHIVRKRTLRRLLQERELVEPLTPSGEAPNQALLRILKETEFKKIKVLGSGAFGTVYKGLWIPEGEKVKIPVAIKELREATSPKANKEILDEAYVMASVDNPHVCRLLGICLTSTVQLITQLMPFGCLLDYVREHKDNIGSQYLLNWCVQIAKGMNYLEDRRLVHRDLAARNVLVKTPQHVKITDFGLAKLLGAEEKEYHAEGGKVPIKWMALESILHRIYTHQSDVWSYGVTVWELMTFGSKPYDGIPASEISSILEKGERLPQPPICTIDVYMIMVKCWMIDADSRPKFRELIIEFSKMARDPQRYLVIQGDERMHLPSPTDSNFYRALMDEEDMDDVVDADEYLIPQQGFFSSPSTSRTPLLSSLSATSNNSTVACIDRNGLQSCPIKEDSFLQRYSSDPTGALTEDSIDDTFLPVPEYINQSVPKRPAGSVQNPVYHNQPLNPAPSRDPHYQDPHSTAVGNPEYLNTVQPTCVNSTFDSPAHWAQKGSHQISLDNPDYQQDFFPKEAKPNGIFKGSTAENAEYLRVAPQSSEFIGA

[8] = target: Follistatin-related protein 3 (Homo sapiens) (UniProt O95633); assay: FSTL3 binders on small-molecule microarrays, primary screen, biochemical, small-molecule microarray, 635 nm fluorescence (AID 1105); conditions: FSTL3 binding, higher = more signal;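 also: score merges emission near 667 nm and signal to noise per printed spot across three slides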
Follistatin-related protein 3 (Homo sapiens), sequence (O95633 whole entry, looked up): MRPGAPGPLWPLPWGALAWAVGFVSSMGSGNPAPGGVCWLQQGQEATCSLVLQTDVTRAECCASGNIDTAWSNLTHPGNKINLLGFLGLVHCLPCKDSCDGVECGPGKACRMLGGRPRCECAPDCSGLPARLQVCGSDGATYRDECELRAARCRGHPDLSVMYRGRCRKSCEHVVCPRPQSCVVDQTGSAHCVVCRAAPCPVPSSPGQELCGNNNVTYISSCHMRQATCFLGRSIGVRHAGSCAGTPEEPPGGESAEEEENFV

[9] = target: Dickkopf-related protein 1 (Homo sapiens) (UniProt O94907); assay: DKK1 binders on small-molecule microarrays, primary screen, biochemical, small-molecule microarray, 635 nm fluorescence scan (AID 1106); conditions: DKK1 binding, higher = more signal;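 also: score merges emission near 667 nm with signal to noise over three replicate slides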
Dickkopf-related protein 1 (Homo sapiens), sequence (O94907 whole entry, looked up): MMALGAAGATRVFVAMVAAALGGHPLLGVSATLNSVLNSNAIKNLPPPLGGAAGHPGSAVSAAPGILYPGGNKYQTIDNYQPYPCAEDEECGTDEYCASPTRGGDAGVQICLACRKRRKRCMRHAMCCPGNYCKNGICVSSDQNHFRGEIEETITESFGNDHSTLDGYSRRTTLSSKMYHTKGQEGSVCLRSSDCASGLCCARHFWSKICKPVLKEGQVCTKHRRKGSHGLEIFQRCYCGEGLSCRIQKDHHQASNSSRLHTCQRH

[10] = tested on: Inhibin beta A chain (activin A); assay: INHBA (activin A) binders on microarrays, primary screen, biochemical, small-molecule microarray, 635 nm fluorescence scan (AID 1107); conditions: small-molecule microarray binding, higher = more signal;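 also: mouse activin A protein probed at 4.33 µg/mL on printed slides; score merges bound-protein fluorescence near 667 nm with spot signal-to-noise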
[11] = tested on: Human papillomavirus type 1a protein E7 (residues 44-93); assay: HPV1a E7 fragment binders on microarrays, primary screen, biochemical, small-molecule microarray, residues 44-93, 635 nm fluorescence (AID 1108); conditions: small-molecule microarray binding, fluorescence 635 nm; higher = more signal;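 also: E7 fragment applied at 1 µg/mL in TBST for 1 h at 4 C; score combines spot fluorescence with its signal to noise ratio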
[12] = modulators of HCV replicon luciferase signal, primary screen, HCV replication inhibitor project, Huh7 cells, luciferase reporter (AID 1109); conditions: 48 h, higher = more signal;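 also: huh7 hepatoma cells harbouring a luciferase neomycin HCV replicon reporter; luciferase luminescence as measure of HCV replicon replication; test concentration not given here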
[13] = target: Left-right determination factor 2 (Homo sapiens) (UniProt O00292); assay: LEFTY2 binders on small-molecule microarrays, primary screen, biochemical, small-molecule microarray, 635 nm fluorescence scan (AID 1110); conditions: LEFTY2 binding, higher = more signal
Left-right determination factor 2 (Homo sapiens), sequence (O00292 whole entry, looked up): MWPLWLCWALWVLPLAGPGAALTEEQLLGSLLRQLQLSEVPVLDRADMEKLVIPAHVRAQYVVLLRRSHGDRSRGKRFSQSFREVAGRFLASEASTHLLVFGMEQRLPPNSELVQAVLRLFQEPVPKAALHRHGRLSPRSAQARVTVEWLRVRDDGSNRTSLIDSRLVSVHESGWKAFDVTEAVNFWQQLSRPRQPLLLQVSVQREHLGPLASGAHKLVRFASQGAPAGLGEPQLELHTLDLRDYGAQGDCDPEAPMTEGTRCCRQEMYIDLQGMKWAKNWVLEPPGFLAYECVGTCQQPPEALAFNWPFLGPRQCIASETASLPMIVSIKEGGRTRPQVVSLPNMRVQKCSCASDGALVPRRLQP

[14] = target: Calmodulin-1 (Homo sapiens) (UniProt P0DP23); assay: CALM1 binders on microarrays, EGTA buffer, profiling panel, biochemical, small-molecule microarray, Cy5-labelled CALM1 (AID 1111); conditions: Cy5-CALM1 binding fluorescence, higher = more signal;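 also: labelled calmodulin applied in Tris saline Tween buffer holding calcium plus EGTA and DTT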
[15] = target: Calmodulin-1 (Homo sapiens) (UniProt P0DP23); assay: calcium-bound CALM1 binders on microarrays, profiling panel, artefact control for SMM control-protein annotation, biochemical, small-molecule microarray, Cy5-labelled CALM1, plus calcium (AID 1112); conditions: Cy5-CALM1 binding fluorescence, higher = more signal;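 also: score merges spot fluorescence with signal to noise from triplicate slides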
[16] = small-molecule microarray binders of probe aWnt5a, primary screen, biochemical, biotinylated probe, 635/667 nm fluorescence (AID 1113); conditions: higher = more signal;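 also: score merges 667 nm fluorescence intensity with signal-to-noise per printed feature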
[17] = small-molecule microarray binders of probe aShh, primary screen, biochemical, biotinylated probe, 635/667 nm fluorescence (AID 1114); conditions: higher = more signal;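 also: probe is biotin-labelled aShh protein from a stem cell growth factor screen; measures binding of labelled protein to compounds printed on the slide; score merges feature fluorescence at 667 nm with signal-to-noise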
[18] = small-molecule microarray binders of probe aNog, primary screen, biochemical, biotinylated probe, 635/667 nm fluorescence (AID 1115); conditions: higher = more signal;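 also: probe is biotinylated aNog protein used at 0.15 µg/mL for 1 h at 4 C; z-score combines 667 nm fluorescence of each spot with its signal to noise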
[19] = target: Torsin-1A-interacting protein 1 (Homo sapiens) (UniProt Q5JTV8); assay: LAP1 binders from COS7 cell lysate, primary screen, small-molecule microarray, 635/667 nm fluorescence (AID 1116); conditions: COS7-hLAP1 lysate binding, 635 nm fluorescence, higher = more signal
Torsin-1A-interacting protein 1 (Homo sapiens), sequence (Q5JTV8 whole entry, looked up): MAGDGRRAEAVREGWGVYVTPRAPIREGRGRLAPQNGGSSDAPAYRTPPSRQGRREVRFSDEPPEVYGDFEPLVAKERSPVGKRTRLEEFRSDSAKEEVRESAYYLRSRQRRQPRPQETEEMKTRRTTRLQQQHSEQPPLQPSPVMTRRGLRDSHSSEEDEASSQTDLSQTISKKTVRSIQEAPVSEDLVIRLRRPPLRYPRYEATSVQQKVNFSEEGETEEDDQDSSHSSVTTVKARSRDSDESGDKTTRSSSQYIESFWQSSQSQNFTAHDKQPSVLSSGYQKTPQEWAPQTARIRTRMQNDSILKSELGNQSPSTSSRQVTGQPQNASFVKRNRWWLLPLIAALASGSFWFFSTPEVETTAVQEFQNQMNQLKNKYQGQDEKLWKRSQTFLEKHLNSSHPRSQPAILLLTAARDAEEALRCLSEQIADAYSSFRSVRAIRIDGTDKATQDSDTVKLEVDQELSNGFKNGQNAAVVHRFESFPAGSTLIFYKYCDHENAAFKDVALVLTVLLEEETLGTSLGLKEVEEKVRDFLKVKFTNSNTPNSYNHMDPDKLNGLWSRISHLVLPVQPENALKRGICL

[20] = target: Alpha-bungarotoxin (Bungarus multicinctus) (UniProt P60615); assay: alpha-bungarotoxin binders on microarray, profiling panel, artefact control for SMM control protein annotation, biochemical, small-molecule microarray, Alexa647 label, 635/667 nm fluorescence (AID 1117); conditions: alpha-BTX-A647 binding fluorescence, higher = more signal
Alpha-bungarotoxin (Bungarus multicinctus), sequence (P60615 whole entry, looked up): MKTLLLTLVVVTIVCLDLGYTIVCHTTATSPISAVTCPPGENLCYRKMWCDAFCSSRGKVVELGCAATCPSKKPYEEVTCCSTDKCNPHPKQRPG

Compound | composite z-score [1] | composite z-score [2] | composite z-score [3] | z-score [4] | composite z-score [5] | composite z-score [6] | composite z-score [7] | composite z-score [8] | composite z-score [9] | composite z-score [10] | composite z-score [11] | z-score [12] | composite z-score [13] | composite z-score [14] | composite z-score [15] | composite z-score [16] | composite z-score [17] | composite z-score [18] | composite z-score [19] | composite z-score [20]
CC(CO)N1C(=O)[C@]2(C)C3C(=O)OCCC/C=C\[C@H]3OC23C=CCN(c2ccc(Cl)cc2)C(=O)[C@@H]13 (stereo not given in full) | -0.714 | -0.0842 | 0.167 | -0.712 (inactive) | -0.39 | -0.558 | -0.558 | -0.798 | -0.0396 | -0.0439 | -0.886 | 0.636 | -0.945 | -0.275 | 0.079 | -0.0573 | -0.243 | -0.318 | -0.549 | -0.358
CCCCNC(=O)c1ccc(C#CC(C)(C)C)c(OC(C)=O)c1 | 0.311 | -0.369 | -0.675 | -1.11 (inactive) | 1.11 | 1.04 | 0.841 | 1.44 | 0.689 | 1.12 | 0.845 | -0.196 | 0.806 | 0.0614 | -0.526 | -0.159 | -0.117 | -0.256 | 0.5 | 0.608
CC1CC/C=C\[C@H]2OC34C=CCN(c5ccc(Cl)cc5)C(=O)[C@H]3N(C(C)CO)C(=O)[C@]4(C)C2C(=O)O1 (stereo not given in full) | 0.365 | -0.132 | 0.158 | -0.718 (inactive) | -0.39 | -0.793 | -0.955 | -1.43 | -0.945 | 0.896 | -0.815 | -1.16 | -0.707 | 0.253 | -0.141 | -0.124 | -0.289 | -0.0133 | 0.0045 | -0.664
C=CCNC(=O)[C@@H]1[C@H]2C(=O)O[C@H](c3ccccc3)[C@H](c3ccccc3)N2[C@H](c2ccc(O)cc2)[C@@]12C(=O)N(C(=O)OCCOC)c1ccc(C#CC3=CCCCC3)cc12 | 1.04 | -0.122 | -0.294 | -1.19 (inactive) | 0.965 | 1.29 | 0.714 | 1.09 | 0.53 | 0.492 | 1.36 | -2.14 | 0.588 | 0.544 | -0.0251 | -0.0685 | -0.0769 | 0.185 | 0.319 | 0.662
COc1cc2c(cc1O)C=[N+](Cc1sc3ccccc3c1Cl)CC2 | 0.209 | 0.0295 | 0.494 | 0.134 (inactive) | -0.0275 | 0.0717 | 0.454 | -0.0687 | 0.396 | 1.19 | -0.429 | -1.57 | 0.324 | -0.0659 | 0.0401 | -0.0403 | -0.0626 | 0.162 | 0.25 | 0.252
